Among the data in PubChem BioAssay (Tox21) are outcome and Potency values, retold here.

A short description of test [1]: qHTS RealTime-Glo MT Cell Viability Assay in HEK293 cells - 0 hour (AID 1224880). Further: top concentration of the series differs between compounds; nearly all actives have a fitted effect of over 45% in size. The essentials: (§1)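 Viable HEK293 cells reduce a cell-permeant prosubstrate; the product diffuses out and is consumed by NanoLuc in the medium to give light. Compounds went in after a 5 h incubation and plates were read over the treatment course.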
Test [2] in a line: A CellTox Green Cytotoxicity Assay to monitor cytotoxicity in HEK293 cells - 32 hour (AID 1224881). Further: nearly all actives have a fitted effect of over 40% in size. An outline of the steps:
(§2)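 Fluorescence intensity, read at 0, 8, 16, 24, 32 and 40 h of compound treatment, reflected dye binding to DNA of dead HEK293 cells; compounds (23 nL, DMSO) were added 5 h after plating cells with reagent.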

A short description of test [3]: A CellTox Green Cytotoxicity Assay to monitor cytotoxicity in HepG2 cells - 0 hour (AID 1224882). Further: nearly all actives have a fitted effect of over 35% in size. The essentials: (§3)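 Using 1536-well format, dye-containing HepG2 suspension was seeded, allowed 5 h at 37 C/5% CO2, dosed by pintool with compounds, positive and negative controls, and imaged for fluorescence across 40 h.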
A short description of test [4]: A CellTox Green Cytotoxicity Assay to monitor cytotoxicity in HEK293 cells - 8 hour (AID 1224884). Further: nearly all actives have a fitted effect of over 35% in size. The essentials: as §2
Test [5] in a line: qHTS RealTime-Glo MT Cell Viability Assay in HepG2 cells - 16 hour (AID 1224885). Further: nearly all actives have a fitted effect of over 50% in size. Further: potency means the concentration at half of the fitted maximal effect. The essentials: (§4)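 HepG2 suspension premixed with RealTime-Glo reagents is plated at 600 cells per well and left 5 h at 37 C/5% CO2. Compounds in DMSO then go in, and bioluminescence reflecting viable cell number is recorded over 40 h.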
For orientation: In qHTS, concentration-response curves come from the screen itself.

A short description of test [6]: qHTS RealTime-Glo MT Cell Viability Assay in HEK293 cells - 24 hour (AID 1224886). Further: nearly all actives have a fitted effect of over 50% in size. Further: potency means the concentration at half of the fitted maximal effect. The essentials:
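Reads taken at 0, 8, 16, 24, 32 and 40 h from the same wells. HEK293 cells (600/well) carried RealTime-Glo reagents from seeding, with compound added after a 5 h settle at 37 C.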

Test [7] is described as follows: qHTS RealTime-Glo MT Cell Viability Assay in HEK293 cells - 8 hour (AID 1224887). Further: nearly all actives have a fitted effect of over 50% in size. Further: potency means the concentration at half of the fitted maximal effect. An outline of the steps:
as §1

Test [8] is described as follows: A CellTox Green Cytotoxicity Assay to monitor cytotoxicity in HEK293 cells - 16 hour (AID 1224888). Further: nearly all actives have a fitted effect of over 35% in size. An outline of the steps: as §2
The nature of test [9]: qHTS RealTime-Glo MT Cell Viability Assay in HepG2 cells - 0 hour (AID 1224889). Further: nearly all actives have a fitted effect of over 50% in size. An outline of the steps:
as §4

Test [10] is described as follows: A CellTox Green Cytotoxicity Assay to monitor cytotoxicity in HepG2 cells - 8 hour (AID 1224890). Further: nearly all actives have a fitted effect of over 45% in size. The essentials: as §3
The nature of test [11]: qHTS assay to identify small molecule antagonists of the estrogen receptor alpha (ER-alpha) signaling pathway using the BG1 cell line in the presence of 0.1 nM 17-beta-estradiol - cell viability counter screen (AID 1259241). Further: nearly all actives have a fitted effect of over 40% in size. An outline of the steps:
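In this screen, hormone-deprived VM7Luc4E2 cells were seeded at 4,000 per well, dosed with compound and 0.1 nM estradiol final, and incubated 22 hr at 37C and 5% CO2; fluorogenic live-cell protease signal reported viability.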

Test [12] is described as follows: qHTS assay to identify small molecule antagonists of the androgen receptor (AR) signaling pathway using the MDA cell line in the presence of 0.5 nM R1881 - cell viability counter screen (AID 1259242). Further: nearly all actives have a fitted effect of over 45% in size. Further: potency means the concentration at half of the fitted maximal effect. An outline of the steps:
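Viability of MDA-kb2 cells was multiplexed with the luciferase AR readout; after 16 hr with compounds and R1881 at 0.5 nM final, CellTiter-Fluor fluorescence was recorded.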

Test [13] deals with Estrogen receptor (Homo sapiens) (UniProt P03372). In words: qHTS assay to identify small molecule antagonists of the estrogen receptor alpha (ER-alpha) signaling pathway using the BG1 cell line in the presence of 0.1 nM 17-beta-estradiol (AID 1259244). Further: nearly all actives have a fitted effect of over 50% in size. Further: potency means the concentration at half of the fitted maximal effect. An outline of the steps: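 Estradiol at 0.1 nM (final) stimulates the endogenous ER-alpha of VM7Luc4E2 cells carrying an ERE-driven luciferase; compounds are co-incubated 22 h at 37C and luciferase output quantified by luminescence.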

Test [14] is described as follows: qHTS assay to identify small molecule HDAC inhibitors - cell viability counter screen (AID 1259365). An outline of the steps:
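Measured quantity is CellTiter-Glo luminescence from wild-type HCT-116 cells after compound incubation of 2hr at 37C, 5% CO2; reagent developed 30min at room temperature.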

A short description of test [15]: qHTS assay to identify small molecule agonists of the sonic hedgehog signaling (Shh) pathway - cell viability counter screen (AID 1259366). Further: nearly all actives have a fitted effect of over 50% in size. Further: potency means the concentration at half of the fitted maximal effect. An outline of the steps:
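In quantitative high-throughput format, 3T3 Gli1-Luc cells were exposed to compounds for 24hr and multiplexed for viability using CellTiter-Fluor, incubated 1hr at 37C before the fluorescence read.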

The nature of test [16]: qHTS assay to identify small molecule antagonists of the sonic hedgehog signaling (Shh) pathway - cell viability counter screen (AID 1259367). Further: nearly all actives have a fitted effect of over 55% in size. Further: potency means the concentration at half of the fitted maximal effect. An outline of the steps:
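Seed 3T3 Gli1-Luc cells at 2,000 per well; incubate 4 hr; add compound in DMSO, then conditioned medium; incubate at 37C with 5% CO2; add CellTiter-Fluor after 23 hr; read fluorescence 1 hr later.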

Test [17] can be described thus: A CellTox Green Cytotoxicity Assay to monitor cytotoxicity in HepG2 cells - 32 hour (AID 1224883). Further: nearly all actives have a fitted effect of over 50% in size. Further: potency means the concentration at half of the fitted maximal effect. An outline of the steps: as §3
Test [18] can be described thus: qHTS assay to identify small molecule HDAC inhibitors (AID 1259364).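 Further: wild-type HCT-116 cells with endogenous class I/II HDAC activity; top concentration of the series differs between compounds; nearly all actives have a fitted effect of over 45% in size.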 An outline of the steps:
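Read-out: luminescence of HDAC-Glo I/II reagent, 30 min RT, reflecting class I/II deacetylase activity in whole HCT-116 cells pre-exposed 2 h to DMSO-dissolved compounds.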

In test [19] the target is Androgen receptor (Homo sapiens) (UniProt P10275). The test is described as follows: qHTS assay to identify small molecule antagonists of the androgen receptor (AR) signaling pathway using the MDA cell line in the presence of 0.5 nM R1881 (AID 1259243). Further: nearly all actives have a fitted effect of over 50% in size. The essentials: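 Reporter cells cultured without CO2 receive test chemicals, then 0.5 nM R1881 final; after 16 hr at 37C, ONE-Glo is added and light output recorded.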

Test [20] can be described thus: qHTS assay to identify small molecule phospholipidosis (PLD) inducers (AID 1259344; active means well fitted curve in the direction sought with a large enough effect; an effect the other way counts as inactive or inconclusive). An outline of the steps:
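Quantitative HTS in HepG2: compound plus LipidTOX Red dye for 24 h, paraformaldehyde fixation with Hoechst 33342, widefield high-content imaging; amiodarone as positive and DMSO as negative control.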

Each structure is given as a SMILES string. Several values for one entry are separate records, joined by “and”; a condition that tells them apart may be missing. Identical values can stand only once. Results filed as inconclusive are left out. More than one record can exist for a structure, and the calls need not agree. Activity calls are given as the source filed them. Unless noted, the call rests on the fitted dose curve; in most records, active means well fitted curve in the direction sought with a large enough effect in the repeat runs; inconclusive means weak or mixed curves; inactive means no such curve, though single readings can be large; an effect the other way counts as inactive or inconclusive.

Estrogen receptor (Homo sapiens), sequence (P03372 whole entry, looked up): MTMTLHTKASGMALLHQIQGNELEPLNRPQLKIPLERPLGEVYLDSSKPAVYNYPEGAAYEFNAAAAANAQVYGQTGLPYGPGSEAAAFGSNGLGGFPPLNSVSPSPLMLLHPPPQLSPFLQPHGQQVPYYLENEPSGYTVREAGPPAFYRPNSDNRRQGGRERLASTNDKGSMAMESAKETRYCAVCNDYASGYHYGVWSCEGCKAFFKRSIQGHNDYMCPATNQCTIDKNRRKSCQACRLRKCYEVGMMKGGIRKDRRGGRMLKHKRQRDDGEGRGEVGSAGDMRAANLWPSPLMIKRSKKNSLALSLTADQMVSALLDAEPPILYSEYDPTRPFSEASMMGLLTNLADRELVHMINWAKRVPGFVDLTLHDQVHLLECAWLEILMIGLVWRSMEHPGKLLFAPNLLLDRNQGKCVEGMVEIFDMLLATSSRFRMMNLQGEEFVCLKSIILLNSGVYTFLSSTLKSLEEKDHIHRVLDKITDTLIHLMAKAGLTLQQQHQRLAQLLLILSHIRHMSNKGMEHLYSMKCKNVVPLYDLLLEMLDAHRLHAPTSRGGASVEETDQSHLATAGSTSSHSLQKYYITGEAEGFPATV
Androgen receptor (Homo sapiens), sequence (P10275 whole entry, looked up): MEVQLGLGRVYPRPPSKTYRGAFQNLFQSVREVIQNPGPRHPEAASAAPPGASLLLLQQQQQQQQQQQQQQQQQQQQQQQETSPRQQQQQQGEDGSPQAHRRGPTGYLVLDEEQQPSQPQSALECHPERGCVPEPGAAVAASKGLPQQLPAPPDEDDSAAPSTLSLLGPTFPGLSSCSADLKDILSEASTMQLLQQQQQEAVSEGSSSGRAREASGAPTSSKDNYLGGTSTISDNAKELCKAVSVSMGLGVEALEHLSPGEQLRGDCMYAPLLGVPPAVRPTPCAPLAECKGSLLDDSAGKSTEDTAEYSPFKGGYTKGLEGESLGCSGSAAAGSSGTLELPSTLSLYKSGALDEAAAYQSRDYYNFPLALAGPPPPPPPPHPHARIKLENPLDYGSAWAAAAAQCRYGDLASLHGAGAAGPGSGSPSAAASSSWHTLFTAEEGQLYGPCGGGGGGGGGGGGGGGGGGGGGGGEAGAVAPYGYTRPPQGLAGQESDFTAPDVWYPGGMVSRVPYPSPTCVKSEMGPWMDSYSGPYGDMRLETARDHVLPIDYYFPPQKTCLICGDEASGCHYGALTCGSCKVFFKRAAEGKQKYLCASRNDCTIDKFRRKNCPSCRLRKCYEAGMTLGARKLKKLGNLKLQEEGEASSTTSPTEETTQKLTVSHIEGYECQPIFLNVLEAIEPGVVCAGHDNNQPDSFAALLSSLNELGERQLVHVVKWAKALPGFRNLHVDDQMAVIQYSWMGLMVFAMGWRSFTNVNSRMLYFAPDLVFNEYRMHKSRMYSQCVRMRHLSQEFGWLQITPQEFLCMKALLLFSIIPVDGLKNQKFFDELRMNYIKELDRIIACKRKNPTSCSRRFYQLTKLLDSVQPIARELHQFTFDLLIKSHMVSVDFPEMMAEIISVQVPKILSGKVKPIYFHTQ

In the case of `Cc1cccc2sc3nncn3c12`, the outcome in test [1], in [3], in [9], in test [11] and in test [14] was inactive. The Potency entry in test [2], in [4], in [5], in [6], in [7] and in [8] was “inactive” throughout. For the same compound, the Potency result in test [10], in test [12], in test [13], in test [15] and in [16] was “inactive” in each case.
Regarding `ClCCCCCCCl`, the outcome in test [1], in test [3], in [9], in test [11] and in [14] was inactive. For the same compound, the Potency result in test [2], in test [17], in test [4], in test [5], in test [6] and in [7] was “inactive” throughout. The Potency result in test [10], in test [12], in test [15] and in [16] was “inactive” each time.
Consider `N#CC(Br)(Br)C(N)=O`, for which the outcome in test [1], in test [3], in test [9], in test [11] and in test [14] was inactive. Also, the Potency result in test [2], in test [4], in test [5], in test [6], in [7] and in test [8] was “inactive” in each case. In addition, the Potency entry in test [10], in test [12], in test [18] and in test [15] was “inactive” throughout.
Turning to `C[C@H](N)C(=O)c1ccccc1`, the outcome in [1], in test [9], in test [11] and in [14] was inactive. The Potency entry in test [2], in [17], in test [4], in test [5], in test [6] and in test [7] was “inactive” each time. The Potency result in [8], in test [10], in test [12], in test [19], in [13] and in test [20] was “inactive” in each case. For the same compound, the Potency result in [18] and in test [16] was “inactive” in each case.
Consider `CC(C)(C1CCC(O)CC1)C1CCC(O)CC1` (stereo unspecified), for which the call in [1], in test [3], in [9], in test [11] and in test [14] was inactive. Also, the Potency result in [2], in [4], in test [5], in test [6], in test [7] and in test [8] was “inactive” in each case. Moreover, the Potency entry in [10], in test [12], in test [13], in [18], in test [15] and in test [16] was “inactive” throughout.
`CC1NCCOC1c1ccccc1` (stereo unspecified): the call in [1], in test [3], in test [9], in [11] and in test [14] was inactive. Besides, the Potency result in test [2], in test [4], in test [5], in [6], in test [7] and in [10] was “inactive” each time. Also, the Potency entry in [12], in test [13], in [20], in test [18], in test [15] and in test [16] was “inactive” throughout.
Turning to `O=C1C2CC=CCC2C(=O)N1SC(Cl)(Cl)Cl` (stereo unspecified), the compound was called inactive in [1], in test [3], in test [9], in test [11] and in test [14]. In addition, the Potency result in test [17] is “inactive and 9.61 µM (active)”; in test [5] it was “inactive and 42.9 µM (active)”; in test [6], 43.5 µM (active) and 3.41 µM (active); in test [7], 27.1 µM (active); in [12], “inactive and 16.9 µM (active)”; in test [13], “inactive and 26.9 µM (active)”. The Potency result was “inactive and 13.5 µM (active)” in test [15]; “inactive and 13.5 µM (active)” in test [16]. Besides, the Potency entry in test [4], in test [8], in [10], in test [20] and in test [18] was “inactive” in each case.
Regarding `CCNP(=S)(OC)O/C(C)=C/C(=O)OC(C)C` (stereo unspecified), the result in [1], in test [9], in [11] and in test [14] was inactive. Further, the Potency result in test [2], in test [17], in [4], in test [5], in test [6] and in test [7] was “inactive” in each case. For the same compound, the Potency entry in test [8], in [10], in test [12], in [13] and in test [15] was “inactive” each time.
For the compound `CCC1(c2cccc(O)c2)CCCCN(C)C1` (stereo unspecified), the result in test [1], in [9], in [11] and in [14] was inactive. Besides, the Potency result in test [2], in test [17], in test [4], in test [5], in test [6] and in [7] was “inactive” each time. The Potency entry in test [8], in [10], in [12], in test [20], in test [18] and in test [15] was “inactive” in each case.
As for `CCOC(=O)C(SP(=S)(OC)OC)c1ccccc1` (stereo unspecified), the result in [1], in test [11] and in test [14] was inactive. In addition, the Potency entry in [2], in test [17], in test [4], in test [5], in [6] and in test [7] was “inactive” each time. The Potency result in test [8], in test [10], in test [12], in test [18] and in [16] was “inactive” each time.
